# Laboratory results as given in PubChem BioAssay.
# Activity calls are given as the source filed them.
# Experiments:
# [1] = binders of probe aFSTL3 on microarray, primary screen, stem cell growth factor project, biochemical, small-molecule microarray, fluorescence 635/667 (AID 1064); conditions: higher = more signal;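 also: measures binding of the biotinylated anti-FSTL3 antibody to printed compounds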
# [2] = binders from COS7 lysate, DM2A8 probe, primary screen, torsin A project, cell lysate, small-molecule microarray, fluorescence 635/667 (AID 1065); conditions: higher = more signal, COS7 lysate expressing mutant human TOR1A
# [3] = binders of probe aFGF2 on microarray, primary screen, stem cell growth factor project, biochemical, small-molecule microarray, fluorescence 635/667 (AID 1067); conditions: higher = more signal;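 also: measures binding of biotinylated aFGF2 protein to printed compounds on slides; z-score merges feature fluorescence and signal-to-noise across triplicate slides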
# [4] = binders of probe aFGF10 on microarray, primary screen, stem cell growth factor project, biochemical, small-molecule microarray, fluorescence 635/667 (AID 1071); conditions: higher = more signal;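 also: score merges 667 nm spot intensity and signal to noise from triplicate slides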
# [5] = target: Neurogenic locus notch homolog protein 2 (Homo sapiens) (UniProt Q04721); assay: Notch2 binders on small-molecule microarrays, primary screen, biochemical, small-molecule microarray, 635 nm fluorescence, stem cell growth factors (AID 1073); conditions: Notch2 binding, higher = more signal
# Sequence of Neurogenic locus notch homolog protein 2 (Homo sapiens) (Q04721 whole entry, looked up, canonical isoform): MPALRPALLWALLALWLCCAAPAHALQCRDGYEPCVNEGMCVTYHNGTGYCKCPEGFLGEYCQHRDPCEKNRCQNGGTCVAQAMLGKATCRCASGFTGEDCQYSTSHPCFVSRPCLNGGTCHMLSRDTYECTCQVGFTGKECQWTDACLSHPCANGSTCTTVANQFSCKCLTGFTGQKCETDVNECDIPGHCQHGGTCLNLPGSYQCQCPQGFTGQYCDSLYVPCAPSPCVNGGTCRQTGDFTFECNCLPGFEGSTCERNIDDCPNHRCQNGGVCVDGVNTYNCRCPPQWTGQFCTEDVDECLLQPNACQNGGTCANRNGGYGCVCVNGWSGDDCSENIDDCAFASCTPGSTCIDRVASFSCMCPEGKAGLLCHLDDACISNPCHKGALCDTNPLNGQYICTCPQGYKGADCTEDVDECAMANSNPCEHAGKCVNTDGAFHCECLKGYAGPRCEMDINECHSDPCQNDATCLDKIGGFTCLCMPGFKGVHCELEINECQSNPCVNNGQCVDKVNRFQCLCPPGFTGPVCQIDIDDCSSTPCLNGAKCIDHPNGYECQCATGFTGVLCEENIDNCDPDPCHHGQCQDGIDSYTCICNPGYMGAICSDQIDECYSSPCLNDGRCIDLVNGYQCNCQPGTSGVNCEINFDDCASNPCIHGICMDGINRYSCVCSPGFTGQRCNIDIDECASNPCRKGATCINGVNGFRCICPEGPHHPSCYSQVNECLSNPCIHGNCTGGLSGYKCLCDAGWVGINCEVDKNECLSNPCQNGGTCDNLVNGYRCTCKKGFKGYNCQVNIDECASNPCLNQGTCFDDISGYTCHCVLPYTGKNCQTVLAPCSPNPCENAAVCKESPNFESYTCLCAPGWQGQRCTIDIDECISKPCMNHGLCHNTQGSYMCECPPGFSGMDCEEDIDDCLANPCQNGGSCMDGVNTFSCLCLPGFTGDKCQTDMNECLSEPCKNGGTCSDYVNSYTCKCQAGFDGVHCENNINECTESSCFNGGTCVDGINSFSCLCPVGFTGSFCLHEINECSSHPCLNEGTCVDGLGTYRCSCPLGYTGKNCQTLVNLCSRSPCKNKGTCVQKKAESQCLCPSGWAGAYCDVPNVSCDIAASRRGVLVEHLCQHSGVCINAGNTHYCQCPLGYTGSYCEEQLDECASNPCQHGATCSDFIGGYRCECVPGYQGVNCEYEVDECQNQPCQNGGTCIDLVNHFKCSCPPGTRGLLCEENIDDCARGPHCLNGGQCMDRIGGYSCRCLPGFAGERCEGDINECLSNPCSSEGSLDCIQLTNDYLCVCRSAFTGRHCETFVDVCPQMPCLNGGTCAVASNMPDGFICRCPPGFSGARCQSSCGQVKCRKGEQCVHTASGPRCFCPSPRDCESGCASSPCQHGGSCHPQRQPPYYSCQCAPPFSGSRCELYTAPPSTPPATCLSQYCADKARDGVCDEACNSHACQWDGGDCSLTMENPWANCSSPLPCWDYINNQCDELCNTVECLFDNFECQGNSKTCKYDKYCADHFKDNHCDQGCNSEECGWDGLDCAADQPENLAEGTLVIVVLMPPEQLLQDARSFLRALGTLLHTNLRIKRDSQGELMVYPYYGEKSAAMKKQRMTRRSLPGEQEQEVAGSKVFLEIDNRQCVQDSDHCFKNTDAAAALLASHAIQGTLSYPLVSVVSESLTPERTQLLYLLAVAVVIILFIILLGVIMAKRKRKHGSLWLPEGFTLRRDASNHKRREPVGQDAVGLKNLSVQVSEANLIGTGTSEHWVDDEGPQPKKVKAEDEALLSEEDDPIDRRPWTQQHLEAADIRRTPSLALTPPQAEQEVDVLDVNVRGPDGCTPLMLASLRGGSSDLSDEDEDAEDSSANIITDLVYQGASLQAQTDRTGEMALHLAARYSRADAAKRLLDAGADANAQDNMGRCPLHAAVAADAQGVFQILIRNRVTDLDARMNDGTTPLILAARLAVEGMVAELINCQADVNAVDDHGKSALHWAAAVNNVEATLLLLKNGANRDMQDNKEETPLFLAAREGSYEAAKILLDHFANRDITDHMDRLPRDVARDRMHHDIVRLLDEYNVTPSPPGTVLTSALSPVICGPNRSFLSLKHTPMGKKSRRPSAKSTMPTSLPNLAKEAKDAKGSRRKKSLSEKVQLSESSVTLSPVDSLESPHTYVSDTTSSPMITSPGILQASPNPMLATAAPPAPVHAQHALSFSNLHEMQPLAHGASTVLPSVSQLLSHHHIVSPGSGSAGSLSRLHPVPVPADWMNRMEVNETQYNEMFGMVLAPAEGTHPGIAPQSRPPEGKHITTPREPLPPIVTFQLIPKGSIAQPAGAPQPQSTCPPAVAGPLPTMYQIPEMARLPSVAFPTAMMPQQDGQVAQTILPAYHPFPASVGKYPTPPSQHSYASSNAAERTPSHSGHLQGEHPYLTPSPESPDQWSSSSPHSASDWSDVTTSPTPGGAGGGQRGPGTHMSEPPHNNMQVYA
# [6] = target: Pro-neuregulin-1, membrane-bound isoform (Homo sapiens) (UniProt Q02297); assay: NRG1 binders on small-molecule microarrays, primary screen, psychiatric disease protein project, biochemical, small-molecule microarray, fluorescence 635/667 (AID 1075); conditions: NRG1 binding, 635 nm fluorescence, higher = more signal;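 also: score combines 667 nm spot fluorescence with signal to noise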
# Sequence of Pro-neuregulin-1, membrane-bound isoform (Homo sapiens) (Q02297 whole entry, looked up, the tested form may be a part, canonical isoform): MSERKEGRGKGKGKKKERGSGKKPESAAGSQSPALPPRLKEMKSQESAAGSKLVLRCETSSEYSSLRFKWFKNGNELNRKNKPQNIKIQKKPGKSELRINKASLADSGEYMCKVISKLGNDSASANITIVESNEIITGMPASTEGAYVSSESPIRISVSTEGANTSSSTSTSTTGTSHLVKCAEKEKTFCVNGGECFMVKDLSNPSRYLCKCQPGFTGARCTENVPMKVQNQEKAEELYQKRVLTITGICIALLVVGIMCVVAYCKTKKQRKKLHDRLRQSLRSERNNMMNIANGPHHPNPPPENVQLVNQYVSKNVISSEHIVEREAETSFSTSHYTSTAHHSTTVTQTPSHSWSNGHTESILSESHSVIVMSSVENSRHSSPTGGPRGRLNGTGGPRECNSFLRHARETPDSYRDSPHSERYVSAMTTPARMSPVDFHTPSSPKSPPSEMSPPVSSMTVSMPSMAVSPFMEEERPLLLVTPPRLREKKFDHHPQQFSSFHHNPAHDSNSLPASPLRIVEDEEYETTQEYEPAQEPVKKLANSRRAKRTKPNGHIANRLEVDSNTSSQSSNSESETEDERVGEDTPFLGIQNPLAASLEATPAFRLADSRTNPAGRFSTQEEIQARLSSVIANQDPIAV
# [7] = test system: Neuregulin-1 EGF-like domain; assay: binders of neuregulin-1 EGF-like domain, primary screen, biochemical, small-molecule microarray, 635 nm fluorescence (AID 1081); conditions: small-molecule microarray binding, higher = more signal;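 also: binding of the protein to compounds printed on small-molecule microarray slides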
# [8] = FRG1 promoter luciferase signal modulators, primary screen, FRG1 inhibition for FSHD, cell-based, C2C12 myotubes, firefly/Renilla luciferase, luminescence (AID 1084); conditions: higher = more signal, called active from +8 up or from −8 down
# [9] = binders of probe aFST on microarray, primary screen, stem cell growth factor project, biochemical, small-molecule microarray, fluorescence 635/667 (AID 1086); conditions: higher = more signal;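 also: score merges 667 nm fluorescence with signal-to-noise of each printed compound spot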
# [10] = binders of probe aHhip on microarray, primary screen, stem cell growth factor project, biochemical, small-molecule microarray, fluorescence 635/667 (AID 1087); conditions: higher = more signal;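 also: score merges spot fluorescence at 667nm with spot signal to noise ratio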
compound,measurement,setting,value
C=CCOC(=O)[C@H]1[C@@H]2C(=O)O[C@@H](c3ccccc3)[C@@H](c3ccccc3)N2[C@@H](c2ccc(OCCOC(=O)[C@@H]3C[C@@H]4C(=O)N[C@@H](CCCC[N+](C)(C)C)C(=O)N4[C@@H]3c3ccc(O)cc3)cc2)[C@]12C(=O)Nc1ccccc12,composite z-score,[1],-0.518
same,composite z-score,[2],0.964
same,composite z-score,[3],-0.0503
same,composite z-score,[4],0.439
same,composite z-score,[5],0.459
same,composite z-score,[6],0.206
same,composite z-score,[7],1.15
same,z-score,[8],0.277 (inactive)
same,composite z-score,[9],-0.367
same,composite z-score,[10],-0.0618
CCCC#C[Si](O[C@H](CC)c1cn([C@H](CO)Cc2ccccc2)nn1)(C(C)C)C(C)C,composite z-score,[1],-0.503
same,composite z-score,[2],0.236
same,composite z-score,[3],-0.0856
same,composite z-score,[4],0.449
same,composite z-score,[5],0.769
same,composite z-score,[6],0.471
same,composite z-score,[7],0.988
same,z-score,[8],0.889 (inactive)
same,composite z-score,[9],-0.0393
same,composite z-score,[10],-0.0003
CC(C)N1C(=O)[C@@]2(Cc3ccccc31)c1ccccc1C(=O)N(C1CCCCC1)[C@H]2c1ccc(CO)cc1,composite z-score,[1],-0.302
same,composite z-score,[2],-0.0937
same,composite z-score,[3],-0.132
same,composite z-score,[4],0.397
same,composite z-score,[5],0.184
same,composite z-score,[6],0.452
same,composite z-score,[7],1.24
same,z-score,[8],0.0117 (inactive)
same,composite z-score,[9],-0.123
same,composite z-score,[10],-0.296
C#CCN(CC=C(C)C)[C@H](CO)c1ccccc1,composite z-score,[1],-0.418
same,composite z-score,[2],0.0737
same,composite z-score,[3],-0.164
same,composite z-score,[4],-0.078
same,composite z-score,[5],0.204
same,composite z-score,[6],-0.223
same,composite z-score,[7],-0.187
same,z-score,[8],-0.154 (inactive)
same,composite z-score,[9],-0.0173
same,composite z-score,[10],-0.199
CN1C(=O)C2C=CC(C(O)Cc3ccccc3)N(Nc3ccccc3)C2C1=O (stereo not given),composite z-score,[1],0.0217
same,composite z-score,[2],-0.576
same,composite z-score,[3],-0.116
same,composite z-score,[4],0.294
same,composite z-score,[5],1.21
same,composite z-score,[6],1.38
same,composite z-score,[7],1.13
same,z-score,[8],0.84 (inactive)
same,composite z-score,[9],0.0791
same,composite z-score,[10],-0.236
COCCOC(=O)N1C(=O)[C@@]2(c3cc(C#CC4=CCCCC4)ccc31)[C@H](C(=O)Nc1nc3ccccc3s1)[C@H]1C(=O)O[C@H](c3ccccc3)[C@H](c3ccccc3)N1[C@@H]2c1ccccc1OCCO,composite z-score,[1],0.346
same,composite z-score,[2],0.189
same,composite z-score,[3],0.0871
same,composite z-score,[4],0.77
same,composite z-score,[5],1.49
same,composite z-score,[6],1.15
same,composite z-score,[7],1.08
same,z-score,[8],1.29 (inactive)
same,composite z-score,[9],0.965
same,composite z-score,[10],0.463
C=CCNC(=O)[C@@H]1[C@H]2C(=O)O[C@H](c3ccccc3)[C@H](c3ccccc3)N2[C@H](c2ccccc2OCCO)[C@@]12C(=O)N(C(=O)OCCOC)c1ccc(C#CCNC(N)=O)cc12,composite z-score,[1],-0.14
same,composite z-score,[2],0.428
same,composite z-score,[3],-0.0864
same,composite z-score,[4],0.354
same,composite z-score,[5],0.524
same,composite z-score,[6],1.27
same,composite z-score,[7],0.958
same,z-score,[8],-0.623 (inactive)
same,composite z-score,[9],-0.0306
same,composite z-score,[10],0.251
O=C1O[C@H](c2ccccc2)[C@H](c2ccccc2)N2[C@H]1[C@@H](C(=O)Nc1nc3ccccc3s1)[C@]1(C(=O)Nc3ccc(C#CC4(O)CCCCCC4)cc31)[C@H]2c1ccc(OCCO)cc1,composite z-score,[1],-0.317
same,composite z-score,[2],0.792
same,composite z-score,[3],-0.129
same,composite z-score,[4],0.805
same,composite z-score,[5],0.642
same,composite z-score,[6],1.7
same,composite z-score,[7],1.06
same,z-score,[8],1.97 (inactive)
same,composite z-score,[9],0.395
same,composite z-score,[10],0.0413
O=C1C2C=CC(C(O)C(c3ccccc3)c3ccccc3)N(n3cnnc3)C2C(=O)N1Cc1ccccc1 (stereo not given),composite z-score,[1],-0.148
same,composite z-score,[2],0.488
same,composite z-score,[3],0.129
same,composite z-score,[4],0.784
same,composite z-score,[5],0.492
same,composite z-score,[6],0.429
same,composite z-score,[7],1.19
same,z-score,[8],0.266 (inactive)
same,composite z-score,[9],0.578
same,composite z-score,[10],0.446
O=C1O[C@H](c2ccccc2)[C@H](c2ccccc2)N2[C@H]1[C@@H](C(=O)O)[C@]1(C(=O)Nc3ccc(C#CCCO)cc31)[C@H]2c1ccc(O)cc1,composite z-score,[1],1.32
same,composite z-score,[2],0.502
same,composite z-score,[3],0.0248
same,composite z-score,[4],-0.0925
same,composite z-score,[5],-0.665
same,composite z-score,[6],0.957
same,composite z-score,[7],0.708
same,z-score,[8],0.482 (inactive)
same,composite z-score,[9],0.481
same,composite z-score,[10],0.437
COC(=O)[C@@]1(Cc2ccc(OC)cc2)[C@H]2c3cc(C(=O)N4CCCC4)n(Cc4ccc(OC)c(OC)c4)c3C[C@H]2CN1C(=O)c1ccccc1,composite z-score,[1],1.65
same,composite z-score,[2],0.188
same,composite z-score,[3],0.636
same,composite z-score,[4],0.199
same,composite z-score,[5],1.72
same,composite z-score,[6],2.16
same,composite z-score,[7],1.07
same,z-score,[8],2.25 (inactive)
same,composite z-score,[9],1.74
same,composite z-score,[10],0.319
COc1ccc([C@H]2OC[C@@H]3CC4(CC=CC4)C(=O)N32)cc1,composite z-score,[1],0.0596
same,composite z-score,[2],-0.407
same,composite z-score,[3],-0.129
same,composite z-score,[4],0.479
same,composite z-score,[5],-0.321
same,composite z-score,[6],-0.105
same,composite z-score,[7],1
same,z-score,[8],1.43 (inactive)
same,composite z-score,[9],-0.0135
same,composite z-score,[10],-0.236
CS(=O)(=O)CCOC(=O)C1=CC(CCCO)=CC(c2ccc(CN3CCCC3)cc2)N(Cc2cc3c(cc2Br)OCO3)C=C1C(=O)OCCS(C)(=O)=O (stereo not given),composite z-score,[1],0.26
same,composite z-score,[2],1.77
same,composite z-score,[3],0.127
same,composite z-score,[4],1.22
same,composite z-score,[5],1.38
same,composite z-score,[6],2.1
same,composite z-score,[7],1.25
same,z-score,[8],-0.271 (inactive)
same,composite z-score,[9],0.624
same,composite z-score,[10],0.224
C=C(C)C1C(=C)CN([C@H](CO)c2ccccc2)C1=O (stereo not given in full),composite z-score,[1],0.172
same,composite z-score,[2],-0.605
same,composite z-score,[3],-0.132
same,composite z-score,[4],-0.205
same,composite z-score,[5],-0.725
same,composite z-score,[6],-0.461
same,composite z-score,[7],-0.708
same,z-score,[8],0.0392 (inactive)
same,composite z-score,[9],-0.0839
same,composite z-score,[10],-0.0296
COc1ccc(CCNC(=O)[C@@H]2c3ccccc3C(=O)N(C3Cc4ccccc4C3)[C@H]2c2ccc(CO)cc2)cc1,composite z-score,[1],0.287
same,composite z-score,[2],-0.249
same,composite z-score,[3],0.0628
same,composite z-score,[4],0.219
same,composite z-score,[5],-0.395
same,composite z-score,[6],1.49
same,composite z-score,[7],1.05
same,z-score,[8],-1.06 (inactive)
same,composite z-score,[9],-0.183
same,composite z-score,[10],0.113
CC[C@@H]1C=C(C(=O)O)[C@H](c2ccco2)N1S(=O)(=O)c1ccc(C)cc1,composite z-score,[1],0.001
same,composite z-score,[2],0.0518
same,composite z-score,[3],-0.0141
same,composite z-score,[4],-0.214
same,composite z-score,[5],-0.974
same,composite z-score,[6],0.179
same,composite z-score,[7],0.504
same,z-score,[8],0.0623 (inactive)
same,composite z-score,[9],0.545
same,composite z-score,[10],-0.0391
